In PubChem BioAssay (NCI):
About 83,000 compounds went through this panel and 20% of them were active in at least one assay; those are over-represented in the sample as a whole.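 Assay: single dose, 48 h. Readout: percent growth (0 = no net growth; negative = cell death). Active: <10.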 A number with no mark means an inactive call. Calls of active or inactive are those of the source.

Each compound was assayed on HL-60(TB) leukemia (assay: NCI-60 one-dose screen, 48 h (100 = growth as untreated, 0 = no growth, -100 = all killed)). Conditions: 10 µM unless noted.

Structure (SMILES)	growth
Cc1c(C(=O)Nc2nc(-c3ccccc3)cs2)nnn1-c1cccc2ccccc12	54.4% [50 µM]
CCCCN1CCCn2c1nc1c2c(=O)n(CCC)c(=O)n1CCC	109%
O=C(Nc1ccc(OS(=O)(=O)c2ccccc2)cc1)C1CCCCC1	94%
COc1cc(OC)c(/C=C/C(=O)c2c(N)cc(OC)cc2OC)c(OC)c1	12.7%
COC(=O)/C=C/C(=O)c1cc(C)cc(C)c1O	86.6%
N#Cc1c(Nc2ccccc2)nc2n(c1=O)-c1ccccc1Sc1ccccc1-2	79.6%
CCCCCCCCCCCCCCCCCC(=O)OCCCCCCCCCCCCC	112%
CCCCCCCCCCCCCOC(=O)c1c(C)[nH]c(/C=C2\N=C(c3ccc[nH]3)C=C2OC)c1C	9.46% (active)
O=NN(C(=O)NC1CCC(C(=O)O)CC1)C1CCC(C(=O)O)CC1 (stereo not given)	112%
CCCNc1nc2ccccc2c2c(=O)c3cccc(Cl)c3sc12	108%
O=C1NC(=O)/C(=C/c2ccc3nccc(-c4ccncc4)c3c2)S1	-32.1% (active)
Cc1cc(Nc2ccc(C(=O)N3CCCC3)cc2)nc(NCCCNc2ccnc3cc(Cl)ccc23)n1	84.4%
O=c1ccn(C2CC(O)C(O)C(CO)O2)c(=O)[nH]1 (stereo not given)	90.4%
CC(C)(Sc1cc(C(C)(C)C)c(O)c(C(C)(C)C)c1)Sc1cc(C(C)(C)C)c(OC(=O)CCCC(=O)O)c(C(C)(C)C)c1	67.6%
COC(=O)[C@@H](NC(=O)[C@@H](OC)[C@@H]1Cc2cc3cc(OC4CC(OC5CC(O)C(O)C(C)O5)C(O)C(C)O4)c(C)c(O)c3c(O)c2C(=O)[C@H]1OC1CC(OC2CC(OC3CC(C)(O)C(O)C(C)O3)C(O)C(C)O2)C(O)C(C)O1)C(C)C (stereo not given in full)	52.4%
NS(=O)(=O)c1ccc(CCn2c(SCC(=O)N/N=C/c3ccccc3O)nc3ccccc3c2=O)cc1	-25.5% (active)
CCN(CC)CC#CCOC(=O)[C@]1(C)CCC[C@]2(C)[C@H]3C[C@H]4C(C(C)C)=C[C@]3(CC[C@H]21)[C@@H]1C(=O)CCC(=O)[C@@H]14	-36.3% (active)
Cc1ccc2c(-c3nnc(N)s3)cc(=O)oc2c1C	100%
COc1cc(C2CC(=O)Nc3c2c(C)nn3-c2nc3ccccc3[nH]2)c(OC)c2c1OCO2 (stereo not given)	26.2%
Cc1cccc(NCS(=O)(=O)O)c1	103%

Structure (SMILES)	growth
CCOC(=O)c1c(C)oc2ncnc(N3CCN(C(=O)COc4ccc(SC)cc4)CC3)c12	97.2%
O=C1NCN(c2ccccc2)C12CCN(CCCC(c1ccc(F)cc1)c1ccc(F)cc1)CC2	32.6%
CC(C)(N)CO[C@H]1C[C@H]2CC[C@@]1(C)C2(C)C	111%
C=C1CCC2C3(C)COC(C)(C)OC3CCC2(C)C1C/C=C1/C(=O)OCC1OC(C)=O (stereo not given)	-43.8% (active)
CC(C)/C=N/NC(N)=S	104%
Clc1ccc(/C=C/c2ccccn2)c(Cl)c1	86%
CN(C)CCCN=c1cc2c(=O)n(CCCN(C)C)c(=O)c3c(NCCCN(C)C)cc4c(O)n(CCCN(C)C)c(=O)c1c4c3-2	61.2%
O=C1/C(=C/c2ccccc2)SC(=Nc2ccccc2)N1Nc1ccccc1	-7.82% (active)
COc1ccc(C2=Nc3c(N)nc(N)nc3NC(c3cccc(Nc4ccnc5cc(C(F)(F)F)ccc45)c3)C2)cc1 (stereo not given)	81.6%
COc1cc2cc(NCc3ccc(Cl)cc3)nc(C)c2cc1OC	31.3%
CON1C(=O)CC[C@]2(C)[C@H]3CC[C@@H]4C([C@@]5(C)CCC(=O)O5)CC[C@@]4(C)[C@]3(C)CC[C@H]2C1(C)C (stereo not given in full)	100%
Cn1nc(CC#N)c2c(=N)n(N)cnc21	84.4%
C/C(=C\CCc1ccsc1)CC/C=C(\C)CCCN1CCSCC1	67.7%
CCNCCNc1c(C)c(-c2ccc(C(F)(F)F)cc2)c(C#N)c2nc3ccccc3n12	74%
CS(=O)(=O)Nc1cc(-c2ccc3ncnc(Nc4ccc(OCc5ccccn5)c(Cl)c4)c3c2)cnc1Cl	4.82% (active)
NCCNc1ccc2cc(-c3nc4ccccc4[nH]3)c(=O)oc2c1	80.1%
O=C(c1ccccc1)c1ccc(O)c2ncccc12	19.8%
COc1ccc(Nc2ncnc3c2sc2nc(C)cc(C)c23)cc1	97.9%
COc1cc(Cl)cc(-c2nn(-c3cccc(NC(=O)c4cc(C(F)(F)F)cc(C(F)(F)F)c4)c3)cc2-c2ccncc2)c1	84.3%
Oc1cccc2ccc(N/N=C/c3cc(CN4CCCCC4)c(O)c4ncccc34)nc12	-12.1% (active)
